Screens deposited in PubChem by National Center for Advancing Translational Sciences (NCATS).
Compounds with a hit are over-represented: about 6.1% of the library has one in this group of screens.
DRD3 agonist – D3 dopamine receptor (human) agonism. P35462. D3R DiscoveRx beta-arrestin cells, luminescence, 90 min. max activation, %. 0.58% of 410,000 active; in the data active = max activation above about 30%; note: 0% is about no effect
Target sequence (P35462 whole entry, looked up): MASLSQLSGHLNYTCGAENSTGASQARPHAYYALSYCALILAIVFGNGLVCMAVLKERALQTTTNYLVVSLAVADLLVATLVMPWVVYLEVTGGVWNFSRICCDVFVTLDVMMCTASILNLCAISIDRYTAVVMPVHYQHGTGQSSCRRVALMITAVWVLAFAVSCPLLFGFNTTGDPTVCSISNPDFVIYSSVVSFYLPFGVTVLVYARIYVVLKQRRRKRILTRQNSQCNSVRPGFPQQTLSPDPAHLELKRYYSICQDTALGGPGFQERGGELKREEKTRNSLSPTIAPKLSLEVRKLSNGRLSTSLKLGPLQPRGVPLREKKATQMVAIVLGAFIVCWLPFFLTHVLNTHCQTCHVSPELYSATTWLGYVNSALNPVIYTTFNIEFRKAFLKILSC
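Cells at 1500/well, incubated overnight, then treated with pinned compounds (dopamine as control) for 90 min at 37 degrees C. DiscoveRx reagent added for 30 - 60 minutes at room temperature; luminescence read.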
DRD3 antagonist – blocks the human D3 dopamine receptor | D3R cells, DiscoveRx beta-arrestin luminescence, antagonist mode; stronger effect = lower value | max response, negative = inhibition, % | 2.5% of 360,000 active | P35462; in the data active = max response below about -50%; inconclusive = no clear call, values can overlap the other calls; note: % is set by controls: 0 for no effect and ±100 for the full control effect
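Cells plated overnight at 1500 cells/well, then exposed to library compounds with dopamine controls for 90 minutes at 37 degrees C. DiscoveRx reagent added for 30–60 minutes at room temperature; luminescence read, quantitative HTS format.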
D1 agonist – human D1 receptor agonism; activation, % at 2 µM; HEK293 T-REx D1 cells, calcium flux, agonist mode; AID 504660; 1% of 360,000 active; in the data active = activation above about 30%; note: 0% is about no effect
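Inducible HEK293 T-REx D1 cells, force-coupled to calcium signalling, were plated at 4000 cells/well with tetracycline and held overnight at 30 C. After no-wash calcium dye loading, compound-evoked calcium rise over 180 s flagged agonists.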
ERG Ets-DNA blk – blocks human ERG Ets domain binding to DNA. 0.028% of 370,000 active. fluorescence polarization, His-ERG Ets domain / labelled DNA. Potency, µM (doses to about 76.9 µM), without a hit: at the highest dose FP activity, negative = inhibition, usual class: inhibitors; active = well fitted inhibition curve with a large enough effect in the polarisation, with a control signal flat; inconclusive = small, poorly fitted or top-dose-only effect, or effect the other way, or a change in a side signal; inactive = no such curve, though single readings can be large or run the other way; the % refers to the polarisation;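 note: polarization taken with two DNA probes labelled with fluorescein and Texas red; potency is the fitted concentration of half-maximal effect; % of control where 0% means no effect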
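His-tagged ERG Ets domain (1 uM in the protein solution; 300mM KCl, 50mM Tris-HCl, 1mM EDTA, 1mM DTT, pH 7.5) received compound, then a probe mix of 5 nM fluorescein-DNA and 100nM Texas-615-DNA. Fluorescence polarization was read for both dyes.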
D1 antag – antagonists of human D1 dopamine receptor. P21728. HEK293 TREx D1 cells, calcium flux, dopamine EC80; stronger effect = lower value. activity change, negative = inhibition, % at 10 µM. 3.2% of 360,000 active. AID 504652; in the data active = activity change below about -30%; note: % is set by controls: 0 for no effect and ±100 for the full control effect
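After overnight tetracycline induction at 30 C, force-coupled D1 HEK293 cells took up a no-wash calcium dye at room temperature. Compounds were added and monitored 180 s, and the response to EC80 dopamine was then recorded.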
D1 PAM – enhances dopamine response at the human D1 receptor | P21728 | HEK293 TREx D1 cells, calcium flux, dopamine EC20 potentiation | potentiation, % at 10 µM | 0.036% of 360,000 active | AID 504651; in the data active = potentiation above about 30%; note: 0% is about no effect
Active calls of the source: *; ? = inconclusive; / = no result shown.

SMILES | DRD3 agonist | DRD3 antagonist | D1 agonist | ERG Ets-DNA blk | D1 antag | D1 PAM
CCc1ccc(NC(=O)CC2C(=O)N(c3ccc(C)cc3)C(=O)N2C2CCCC2)cc1 (stereo not drawn) | -14.4 | / | 0.7 | -4.3% | -3.4 | -2.5
COc1ccc(N(Cc2ccccc2)S(=O)(=O)c2cccc(C(=O)NCC3CCCO3)c2)cc1 (stereo not drawn) | -2.3 | -2.1 | 13.7 | 2.2% | -36.8* | -4.5
COc1ccc(C(CNC(=O)c2cccc(NS(=O)(=O)c3ccc(Br)cc3)c2)N(C)C)cc1 (stereo not drawn) | -28.8 | -78.5* | 7.7 | -2.5% | 3.7 | -3.0
CCN(CC)S(=O)(=O)c1cccc(C(=O)NC2CCCCC2)c1 | -3.8 | 18.6 | 4.7 | -8.3% | 0.8 | -9.1
CCS(=O)(=O)c1nc(S(=O)(=O)c2ccc(C)cc2)c(N2CCC(C)CC2)s1 | -0.1 | -9.5 | 4.3 | -3.8% | -36.1* | -6.9
COc1ccc(OCC(O)CNC(=O)Nc2cc(F)ccc2C)cc1 (stereo not drawn) | -20.1 | -6.9 | -1.2 | 2.7% | -40.9* | -6.7
CCCCNC(=O)c1ccc2c(=O)n(-c3ccccc3)c(=O)[nH]c2c1 | 1.0 | / | 1.4 | 1.3% | -64.5* | -1.6
Cc1ccc(S(=O)(=O)N2CCOCC2)cc1C(=O)Nc1c(C)n(C)n(-c2ccccc2)c1=O | 0.0 | 19.7 | 2.2 | 2.9% | -0.8 | 4.0
O=C1Cc2cc(NS(=O)(=O)c3cc(F)ccc3F)cc3c2N1CCC3 | -7.2 | 8.6 | 1.5 | -3.5% | -60.0* | -3.6
CCOC(=O)C1=C(C)NC(=O)NC1c1ccc(N(C)C)cc1 (stereo not drawn) | -3.0 | -5.6 | 0.5 | 4.1% | -30.8* | -9.3
Cc1cc(C)cc(OCC(=O)OCc2nnc(-c3ccccc3)o2)c1 | 1.2 | 3.3 | 3.8 | -8.3% | -10.9 | -3.5
CC(C)C(=O)NCCc1nc(-c2ccccc2)no1 | -1.5 | -4.3 | / | 7.0% | / | /
CCOc1ccc2nc(N(CCCN(C)C)C(=O)c3ccc4c(c3)CCCC4)sc2c1 | -22.9 | -84.3* | 24.4 | 15.4% | -24.6 | -9.6
CCc1nc(SCCO)c2oc3ccccc3c2n1 | -0.3 | -23.6 | 2.0 | -2.5% | -1.8 | -0.1
CCN(CC)C(=O)Cn1cc(C(=O)C(=O)NCc2cccs2)c2ccccc21 | 5.0 | -22.3 | 3.9 | 3.2% | -7.1 | -5.3
O=C(NCc1ccccc1)c1cc(-c2ccncc2)nc2ccc(S(=O)(=O)N3CCOCC3)cc12 | 4.0 | 7.7 | 2.5 | -3.2% | 11.9 | -6.6
CSc1ccccc1COC(=O)Nc1ccccc1C | -0.1 | -22.7 | 2.1 | 1.7% | -1.9 | -5.0
O=C(NCC1CCCO1)C(=O)NCC(c1ccco1)N1CCN(c2ccccc2F)CC1 (stereo not drawn) | 50.8* | 87.5 | 1.3 | 4.1% | 6.5 | 0.7
O=S(=O)(c1ccccc1)c1nnn2c1nc(NCc1ccc(Cl)cc1)c1sccc12 | -3.6 | / | 0.3 | -2.3% | -33.6* | -5.2
CN(Cc1ccccc1)c1ccc(-c2nc(-c3cccnc3)no2)cc1[N+](=O)[O-] | -7.1 | / | 12.9 | -9.0% | -25.4 | -4.3
CCCOc1ccc(NC(=O)CNC(=O)c2cc(OC)cc(OC)c2)cc1OCCC | -19.5 | -57.7* | 1.1 | -1.8% | -5.2 | 6.7
CN(C)C(=O)CSc1nnc(CCNC(=O)OC(C)(C)C)o1 | 0.5 | -9.9 | 3.2 | -5.3% | -32.5* | -5.5
COc1ccccc1/C=C/C=N/NC(=O)c1ccco1 | 2.9 | -1.7 | 1.9 | 1.9% | 7.9 | -4.2
COc1cc(/C=C2\SC(=S)N(CC(=O)NC(C)(C)C)C2=O)cc(OC)c1OC | -1.4 | 2.5 | 11.5 | 2.5% | -61.2* | -10.1
Cc1c(C(=O)N(Cc2ccc(N(C)C)cc2)CC2CCCO2)oc2ccc(Cl)cc12 (stereo not drawn) | -2.0 | / | 0.5 | 1.7% | -14.4 | -0.3
SMILES | DRD3 agonist | DRD3 antagonist | D1 agonist | ERG Ets-DNA blk | D1 antag | D1 PAM
c1cc2[nH]snc2c2nc(C3CC3)nc12 | 33.9* | 24.3 | -0.8 | -2.8% | 4.6 | -5.5
N=c1c2c(-c3ccccc3)c(-c3ccccc3)n(Cc3ccco3)c2ncn1CCCN1CCOCC1 | -2.4 | -7.2 | 6.7 | -5.7% | 4.0 | -4.0
CN(CCO)c1cc(N2CCC3(CC2)OCCO3)c2nonc2c1[N+](=O)[O-] | -9.7 | 0.0 | 0.7 | -9.7% | 4.8 | -0.9
COc1ccccc1Cc1c(-c2cccc(Cl)c2)nc2ccc(Br)cn12 | -21.4 | -83.0* | / | / | / | /
CCN(c1ccccc1)S(=O)(=O)c1cc(C(=O)NCC(c2ccc(OC)cc2)N(C)C)ccc1C (stereo not drawn) | -20.1 | -89.5* | / | 5.4% | / | /
COc1cc(/C=C2/SC(=S)N(Cc3ccccc3)C2=O)cc(Cl)c1O | -4.5 | 29.4 | 474.2* | 7.9% | -24.6 | 3.1
COc1ccc(NS(=O)(=O)c2cccc(C(=O)N/N=C/c3cccs3)c2)cc1 | -18.5 | -52.3* | 6.5 | 8.8% | -7.8 | 1.4
Cc1ccc(N(C(=O)CNC(=O)c2ccco2)C(C(=O)NC2CCCC2)c2cccnc2)cc1 (stereo not drawn) | 7.2 | -23.2 | 2.3 | -5.0% | 32.3 | -7.5
CCN(CC)c1ccc(-n2cc3c(=O)n(C)c(=O)n(C)c3c2)cc1 | -3.8 | -55.4* | 1.6 | 21.0% | 35.4 | 7.4
NC1=NC(=O)C2(COC(c3cccc([N+](=O)[O-])c3)OC2)S1 (stereo not drawn) | -3.9 | -15.4 | 0.8 | 1.8% | 8.5 | -3.9
C=CCOc1ccccc1CNCCCN1CCOCC1 | -14.4 | -59.1* | 3.8 | -2.1% | -11.2 | -6.0
COc1ccc(N(C)S(=O)(=O)c2cccc(C(=O)Nc3ccc(OC)nc3)c2)cc1 | / | / | 7.6 | / | -7.9 | -0.7
O=C(NCc1cccc(C(F)(F)F)c1)c1ccc2sc(C3=C[C@@H](O)[C@@H](O)[C@@H](CO)O3)nc2c1 | -1.0 | 0.5 | / | / | / | /
Cc1ccc(S(=O)(=O)Nc2ccc(S(=O)(=O)NCC3CCCO3)cc2)cc1 (stereo not drawn) | 1.6 | -13.6 | 6.3 | 3.9% | -19.5 | -5.2
C[C@H](NC(=O)c1nc[nH]c1C(=O)N(C)Cc1ccccc1)C(=O)OC(C)(C)C | 9.7 | 5.0 | 0.4 | 1.1% | -4.4 | -2.5
COc1cc(/C=C2\CC/C(=C\c3cc(OC)c(O)c(OC)c3)C2=O)cc(OC)c1O | -7.7 | -73.6* | 4.1 | 39.9% | -0.2 | 1.0
O=C(/C=C/c1ccccc1Cl)N1CCC(c2nc3ccccc3o2)CC1 | 11.8 | / | -0.2 | -2.3% | -4.6 | -0.8
COc1ccc(NC(=O)NCCN2CCN(c3cc(OC)ccc3OC)CC2)cc1 | -12.6 | -1.1 | 2.7 | -1.6% | 3.5 | 1.1
CCN1CCN(c2nc3ccccc3n3cnnc23)CC1 | -22.4 | -70.0* | 0.9 | 4.1% | -7.0 | 0.0
COc1ccc(/C=C/C(=O)O)cc1S(=O)(=O)NCc1ccccc1 | 35.5* | -17.4 | 2.1 | 6.7% | 3.3 | -2.9
COc1ccc(-c2nnc(Nc3nc4c(OC)cccc4s3)o2)cc1 | -3.2 | -9.1 | 0.9 | -5.0% | 13.4 | -3.9
